From PubChem BioAssay
D1 mod – allosteric modulators of human D1 dopamine receptor | HEK293 D1, CRE-luciferase, dopamine EC30 potentiation; actives deviate in either direction | B-score at 10 µM | 58,000 compounds, 5.9% hits;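 active = luminescence count or its row- and column-corrected plate score outside the 99.7% band of the plate's sample wells, on either side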
EphB4 antag – antagonists of human EphB4-ephrin-B2 interaction; inhibition, % at 7 µM; EphB4 LBD / TNYL-RAW-Alexa532 peptide, fluorescence polarization; AID 720; 97,000 compounds, 0.15% hits; P54760;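 active = inhibition above the screen-wide mean inhibition plus 3 SD, cut at about 15% in these data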;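 also: 0% = DMSO wells and 100% = excess unlabeled TNYL-RAW peptide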
DAT uptake mod – human DAT dopamine uptake with cocaine, either direction; B-score at 10 µM; LLC-PK1 hDAT cells, [14C]-dopamine uptake with cocaine IC80; actives deviate in either direction; 110,000 compounds, 1.3% hits;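 active = Z score or B-score, a plate-position-corrected score, falls beyond the plate's 99.7% confidence bounds, in either direction; inactive = both scores lie inside the 99.7% bounds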;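 also: scored against the spread of the other compound wells on the same plate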
Target sequence (Q01959 whole entry, looked up): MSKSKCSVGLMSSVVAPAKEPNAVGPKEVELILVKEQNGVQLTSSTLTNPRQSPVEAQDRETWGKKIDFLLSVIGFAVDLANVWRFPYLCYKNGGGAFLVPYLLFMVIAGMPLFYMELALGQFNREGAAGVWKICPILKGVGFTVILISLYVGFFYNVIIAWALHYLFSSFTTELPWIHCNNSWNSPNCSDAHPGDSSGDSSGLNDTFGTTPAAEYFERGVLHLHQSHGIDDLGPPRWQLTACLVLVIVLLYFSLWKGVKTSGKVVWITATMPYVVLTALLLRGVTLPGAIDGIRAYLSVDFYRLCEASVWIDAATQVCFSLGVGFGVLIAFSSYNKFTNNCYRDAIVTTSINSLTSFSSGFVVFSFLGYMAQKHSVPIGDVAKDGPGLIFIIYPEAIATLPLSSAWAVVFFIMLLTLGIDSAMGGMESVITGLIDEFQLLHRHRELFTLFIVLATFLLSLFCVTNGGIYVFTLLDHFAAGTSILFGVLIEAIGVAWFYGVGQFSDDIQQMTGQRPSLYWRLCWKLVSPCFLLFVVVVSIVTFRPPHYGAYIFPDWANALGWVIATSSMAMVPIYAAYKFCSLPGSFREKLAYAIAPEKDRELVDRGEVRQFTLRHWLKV
D1 PAM confirm – confirmation of human D1 dopamine receptor allosteric modulators; shares compounds with D1 mod; HEK293 D1 CRE-luciferase, dopamine EC30 potentiation; hits give high values; luminescence at 10 µM; 2,200 compounds, 88% hits; AID 642;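 active = luminescence in either of two replicates above the same-plate mean plus 3 SD of the low-dose dopamine control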
D1 no dopamine – activates D1 CRE-luciferase signal without dopamine present; shares compounds with D1 mod; HEK293 D1 CRE-luciferase, luminescence, no dopamine; hits give high values; luminescence at 10 µM; 1,900 compounds, 0.8% hits; in the data active = luminescence above about 3900
Isoprot counter – counter-screen for D1 modulators: isoproterenol response in HEK293 cells; shares compounds with D1 mod; HEK293 D1 CRE-luciferase, isoproterenol EC30 counter-screen; calls only at 10 µM; 2,200 compounds, 63% hits; AID 647;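 active = luminescence in either replicate above plate mean of wells with a partly effective reference agonist dose plus 3 SD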;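 also: isoproterenol raises cAMP through native beta-adrenoceptor Gs so signal bypasses D1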
* = called active by the depositor; i = inactive; . = no result given; + = active, no number. The full list was thinned out, with hits kept by preference.

SMILES | D1 mod | EphB4 antag | DAT uptake mod | D1 PAM confirm | Isoprot counter | others
CCSc1nc2ccccc2n1Cc1nc(N)nc(N(C)C)n1 | 5.2* | -11 | 0.62 | 10584* | +
Cc1noc(C)c1CSc1nnc(-c2c[nH]c3ccccc23)n1-c1ccc(Cl)cc1 | . | -12 | -0.028 | . | .
c1ccc(OCCOc2ccccc2-c2nnco2)cc1 | 4.4* | -1 | 0.49 | 6588 | i | D1 no dopamine=1756
COc1ccc(-c2cnn(C3CCS(=O)(=O)C3)c2N)cc1 (stereo unspecified) | . | 3 | -0.021 | . | .
CC(C)OC(=O)CSc1nnc(-c2cnccn2)n1-c1ccccc1 | 5.1* | 2 | 0.13 | 7372* | i | D1 no dopamine=1596
COc1ccc(C(=O)NCC(c2cccnc2)N2CCN(c3ccc(F)cc3)CC2)cc1OC (stereo unspecified) | . | 6 | 0.055 | . | .
O=C1NC(=S)N/C1=C/c1cccc([N+](=O)[O-])c1O | . | 2 | -0.19 | . | .
CC(C)c1ccc(NC(=O)N(CCc2nc3ccccc3[nH]2)C2CCCC2)cc1 | . | 9 | 0.66 | . | .
Cc1ccc(CNC(=O)CS(=O)(=O)CC(=O)O)cc1 | . | 5 | 0.86 | . | .
c1ccc2c(-c3nc(C4CCCCC4)no3)cc(-c3ccncc3)nc2c1 | 2 | 4 | 1.2 | . | .
COc1cccc(CNCCSc2nnnn2C)c1OC | . | 3 | -0.64 | . | .
CCOc1ccc(OCCCCNCCN)cc1 | . | 0 | . | . | .
CCOc1nc(NCCc2ccc(OC)c(OC)c2)nc(NC(C)(C)CO)n1 | 3.2* | 1 | 0.015 | 9808* | i | D1 no dopamine=1608
O=C(Nc1cccn(Cc2ccccc2)c1=O)NC1CCCCC1 | . | -3 | 0.93 | . | .
CN(C(=O)COc1cc(=O)n(C)c2ccccc12)c1ccc(Br)cc1 | 0.3 | -2 | -0.75 | . | .
O=C1CNC(=O)N1CC(=O)N1CCCc2ccccc21 | . | 0 | -0.46 | . | .
CCN1CCN(C(C(=O)NC2CCCCC2)c2ccc(Cl)cc2)CC1 (stereo unspecified) | . | -3 | -0.3 | . | .
Cc1ccccc1OCCn1nc(C(=O)O)c2ccccc2c1=O | 3.9* | 4 | 0.57 | 7632* | + | D1 no dopamine=1464
CC1(C)C(c2cccs2)=NC(c2ccccc2)N1O (stereo unspecified) | 3.6* | 7 | 0.9 | 9348* | +
COc1ccc(CCN(Cc2cc3cc(C)ccc3[nH]c2=O)C(=O)N2CCCC2)cc1OC | 9.1* | . | 0.77 | 13088* | + | D1 no dopamine=1584
Cn1c(=O)[nH]c(=O)c2c1nc(SCC(=O)Nc1ccccc1)n2Cc1ccccc1 | 3.7 | 4 | 0.28 | . | .
COc1ccc(CN(C2CCCC2)S(=O)(=O)c2ccc(-n3cnnn3)cc2)cc1OC | 5.5* | 6 | 1.9 | 10040* | i | D1 no dopamine=1604
O=[N+]([O-])c1ccc(Oc2c(F)c(F)nc(N3CCCC3)c2F)cc1 | . | -3 | . | . | .
COc1ccc(C(c2nnnn2Cc2cccs2)N2CCN(c3ccccc3F)CC2)cc1OC (stereo unspecified) | 3.1* | . | -0.53 | 6372 | i | D1 no dopamine=1596
COc1ccc(-c2nc(C(N)=O)c3[nH]c(=O)n(-c4ccccc4OC)c3n2)c(OC)c1 | 1.1 | -4 | 0.18 | . | .
SMILES | D1 mod | EphB4 antag | DAT uptake mod | D1 PAM confirm | Isoprot counter | others
NCCCC[C@@H](C(=O)N1CCNCC1)n1cc([C@@H](N)CO)nn1 | . | . | -0.9 | . | .
Cc1cc(C)c(C#N)c(SC(F)F)n1 | . | 2 | 0.016 | . | .
O=C(CCCSc1nc2ccccc2[nH]1)N1CCN(c2ccc([N+](=O)[O-])cc2)CC1 | . | 6 | 2.2 | . | .
Nn1c(SCC(=O)N2CCN(S(=O)(=O)c3ccc(Cl)cc3)CC2)nnc1-c1cccs1 | . | -2 | 0.92 | . | .
O=C(N/N=C\c1cc(Br)cs1)C1COc2ccccc2O1 (stereo unspecified) | . | 4 | -0.09 | . | .
CCn1cc(C(=O)OCc2cccc(Br)c2)c(=O)c2ccc(C)nc21 | 6.6* | -7 | 1.1 | 14972* | + | D1 no dopamine=1524
CCCCc1nc(NCCN2CCOCC2)c(C#N)c2c1COC(C)(C)C2 | 5.8* | 5 | 2.6* | 11452* | + | D1 no dopamine=1780
CCC(=O)Nc1cc2c(cc1C(=O)CC)OCCO2 | 14* | -3 | -2.5 | 12916* | + | D1 no dopamine=1684
COc1ccc(-c2cc(C(F)(F)F)nc(NCc3ccco3)n2)cc1OC | . | -3 | -1.3 | . | .
CCc1ccc(-n2c(=O)c3c(C)c(C(=O)N(C)C)sc3n(CC(=O)NCc3ccco3)c2=O)cc1 | . | 5 | 0.56 | . | .
COc1ccc(-c2nn(C)c(=O)c3ccccc23)cc1NC(=O)Cn1nc(C)c2ccccc2c1=O | 8.6* | -8 | 2.1 | 19816* | + | D1 no dopamine=1720
COc1ccccc1Nc1nc(N)nc(CSc2nncn2C)n1 | 12* | -3 | -0.073 | 6088 | i
CCOC(=O)c1cnn(-c2ccccn2)c1N | -0.53 | -1 | 0.0024 | . | .
O=C(O)C[C@H]1c2cc(C(F)(F)F)ccc2S(=O)(=O)N1C1CCCCC1 | . | . | -0.76 | . | .
Cn1c(C(=O)N2CCCCCC2)cc2c(=O)n(C)c3ccccc3c21 | 0.35 | 5 | 0.95 | . | .
CCOC(=O)c1cnc(SCC(=O)Nc2ccc(NC(=O)CC)c(OC)c2)nc1N | -0.73 | -2 | -0.97 | . | .
Brc1ccc(-c2nn3c(-c4ccco4)nnc3s2)o1 | 4.1* | -1 | -0.35 | 10612* | + | D1 no dopamine=1476
C=CCN1c2ccccc2[C@]23C[C@@H](C(=O)OC)N(C(=O)c4cccs4)C2=NC(C(=O)OC)=C(C(=O)OC)[C@H]13 | . | . | -0.13 | . | .
CCOc1ncccc1C(=O)OCc1nnc(-c2ccccc2)o1 | 4.1* | 1 | 0.052 | 13008* | i | D1 no dopamine=1620
COC(=O)C1=C(C)N(Cc2ccco2)C(=O)N[C@@H]1c1ccco1 | . | . | 0.025 | . | .
O=C(CN1CCN(S(=O)(=O)c2ccc(Br)cc2)CC1)Nc1ccccc1F | -0.02 | . | -1.5 | . | .
COc1ccc(-n2nnnc2SCC(N)=O)cc1 | -0.09 | 3 | -1.5 | . | .
COC(=O)c1cc(C#N)c(Oc2ccc(F)cc2)nc1C | . | 1 | -0.66 | . | .
Cc1ccc(-n2c(Cn3nc(C(F)(F)F)cc3C)n[nH]c2=S)cc1 | . | -3 | 0.31 | . | .
COc1ccc(CN2CCN(C(=O)c3ccco3)CC2)cc1 | 4.1* | -3 | 1 | 5504 | i | D1 no dopamine=1488
SMILES | D1 mod | EphB4 antag | DAT uptake mod | D1 PAM confirm | Isoprot counter | others
CN1CCN(C(=O)C2=C[C@H](c3ccccc3)C[C@H](OCc3ccc(CO)cc3)O2)CC1 | . | . | 1.4 | . | .
Nc1[nH]nc2nc(N3CCOCC3)nc(-c3ccccc3)c12 | 9.8* | -6 | 2 | 13488* | +
CC(C)CC(NC(=O)OC(C)(C)C)c1cn([C@@H](CCC(=O)OC(C)(C)C)C(=O)N2CCN(C(=O)OC(C)(C)C)CC2)nn1 (stereo partly specified) | . | . | 0.41 | . | .
N#CC1=C(N)Oc2nc(-c3ccccc3)[nH]c2C1c1cccnc1 (stereo unspecified) | 5.1* | 5 | 1.8 | 8448* | i | D1 no dopamine=1564
CC(=O)Oc1ccc(N(C(C)=O)S(=O)(=O)c2cccs2)c2ccccc12 | . | 9 | 1 | . | .
Cc1ccc(C)c(OCC(O)CN2C(C)CCCC2C)c1 (stereo unspecified) | -1.7 | -4 | 0.54 | . | .
O=C(c1ccc2c3n(nc2c1)-c1ccccc1CO3)N1CCOCC1 | . | . | 1.2 | . | .
C=C(C)Cn1c(SCC)nc2ccccc2c1=O | 5 | -4 | -0.81 | . | .
COC(=O)c1ccc(C(=O)OC)c(NC(=O)CSCc2ccccc2Br)c1 | . | 1 | -0.78 | . | .
Cc1nc(NC(=O)CSc2nc3cccnc3n2C2CCCCC2)sc1C | 1.6 | -6 | -0.69 | . | .
